The text below walks through data of PubChem BioAssay (Tox21).

Results filed as inconclusive are left out. Values without a mark were called inactive. Calls of active or inactive are those of the source. Unless noted, calls come from the whole dose curve; as a rule, active = well fitted curve in the direction sought with a large enough effect in the repeat runs; inconclusive = weak or mixed curves; inactive = no such curve, though single readings can be large; an effect the other way counts as inactive or inconclusive.

The nature of assay [1]: qHTS assay to identify small molecule agonists of the peroxisome proliferator-activated receptor delta (PPARd) signaling pathway - cell viability counter screen (AID 743211). Note: nearly all actives have a fitted effect of over 55% in size. Note: potency is the fitted concentration of half-maximal effect. Put shortly: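 Read-out: CellTiter-Glo luminescence, 30 min RT, measured in the same wells as the beta-lactamase reporter. Cells: GeneBLAzer PPAR delta UAS-bla HEK293H, 3000 cells/well, compound exposure 17 h at 37C.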
(In general: In qHTS, concentration-response curves come from the screen itself.)

The target of assay [2] is Peroxisome proliferator-activated receptor delta (Homo sapiens) (UniProt Q03181). The assay can be described thus: qHTS assay to identify small molecule agonists of the peroxisome proliferator-activated receptor delta (PPARd) signaling pathway (AID 743212; calls by dose curve). The procedure, abridged:
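HEK293H UAS-bla reporter cells, human PPARd system; compounds delivered in DMSO after 5 h plating, then at 37 C. Beta-lactamase FRET read, 2 h RT substrate step.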

The nature of assay [3]: qHTS assay to identify small molecule antagonists of the peroxisome proliferator-activated receptor delta (PPARd) signaling pathway - cell viability counter screen (AID 743213). Note: nearly all actives have a fitted effect of over 50% in size. Put shortly: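 Luminescence from CellTiter-Glo, added after the bla read and incubated 30 min at room temperature, gives viability of HEK293H PPARd-bla cells exposed to compounds for 17 h at 37 C with 300 nM L165041.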

The target in assay [4] is Peroxisome proliferator-activated receptor delta (Homo sapiens) (UniProt Q03181). The assay can be described thus: qHTS assay to identify small molecule antagonists of the peroxisome proliferator-activated receptor delta (PPARd) signaling pathway (AID 743215; active = well fitted inhibition curve with a large enough effect in the signal ratio in the repeat runs, not every such curve was filed as active; the % refers to the signal ratio;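 note: cells stimulated with agonist L165041 at 300 nM final during compound exposure; series mostly up to about 62 µM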). The procedure, abridged:
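Antagonist-mode beta-lactamase reporter screen: HEK293H cells with UAS-bla under PPARd control, stimulated by 300 nM L165041 (final) alongside test compound for 17 h at 37 C, then FRET fluorescence after 2 h substrate incubation.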

Assay [5] in a line: qHTS assay to identify small molecule agonists of the farnesoid-X-receptor (FXR) signaling pathway - cell viability counter screen (AID 743218). Note: nearly all actives have a fitted effect of over 45% in size. Put shortly: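 In GeneBLAzer FXR-UAS-bla HEK 293T cells, compounds act for 16 h at 37 C. Cell viability is then scored in the reporter wells by CellTiter-Glo, 30 min at RT, luminescence.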
Assay [6] is described as follows: qHTS assay to identify small molecule antagonists of the farnesoid-X-receptor (FXR) signaling pathway - cell viability counter screen (AID 743221; active = well fitted cell-killing curve with a large enough effect in the repeat runs, not every such curve was filed as active; note: nearly all actives have a fitted effect of over 50% in size). The procedure, abridged:
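HEK 293T FXR-bla cells, 5 h pre-incubation; compound + CDCA 50 uM final, 16 h, 37 C; beta-lactamase FRET read first, then CellTiter-Glo luminescence, 30 min RT.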

In assay [7] the target is Vitamin D3 receptor (Homo sapiens) (UniProt P11473). The experiment in a line: qHTS assay to identify small molecule agonists of the vitamin D receptor (VDR) signaling pathway (AID 743222; calls by dose curve). Put shortly: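 Agonist activity measured in VDR-bla reporter cells. Exposure 16 h, 37C, 5% CO2; detection by B/G FRET substrate, 2 h RT.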
Assay [8] has the same target. The experiment in a line: qHTS assay to identify small molecule antagonists of the vitamin D receptor (VDR) signaling pathway (AID 743223; active = well fitted inhibition curve with a large enough effect in the signal ratio in the repeat runs, not every such curve was filed as active; the % refers to the signal ratio). The procedure, abridged:
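Beta-lactamase reporter read-out: FRET substrate fluorescence after 2 h at room temperature, following 16 h exposure of VDR-bla cells to test compound plus 3 nM (final) 1alpha,25-dihydroxyvitamin D3 agonist at 37C.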

Assay [9] deals with Bile acid receptor (Homo sapiens) (UniProt Q96RI1). The assay can be described thus: qHTS assay to identify small molecule antagonists of the farnesoid-X-receptor (FXR) signaling pathway (AID 743217; active = well fitted inhibition curve with a large enough effect in the signal ratio in the repeat runs, not every such curve was filed as active; the % refers to the signal ratio). Put shortly: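 Beta-lactamase reporter under UAS control in HEK 293T cells; compound exposure 16 h at 37 °C in the presence of chenodeoxycholic acid (50 uM final); signal from B/G FRET substrate after 2 h at room temperature.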

The target is the same in assay [10]. The assay can be described thus: qHTS assay to identify small molecule agonists of the farnesoid-X-receptor (FXR) signaling pathway (AID 743220; active = well fitted activation curve with a large enough effect in the signal ratio in the repeat runs, not every such curve was filed as active; the % refers to the signal ratio). Put shortly: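 Beta-lactamase reporter under UAS control in GeneBLAzer FXR HEK 293T cells (5000/well) measured with LiveBLAzer FRET substrate after 2 h at room temperature. Compound exposure lasted 16 h at 37C.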
% is set by controls: 0 for no effect and ±100 for the full control effect.

Sequence of Peroxisome proliferator-activated receptor delta (Homo sapiens) (Q03181 whole entry, looked up): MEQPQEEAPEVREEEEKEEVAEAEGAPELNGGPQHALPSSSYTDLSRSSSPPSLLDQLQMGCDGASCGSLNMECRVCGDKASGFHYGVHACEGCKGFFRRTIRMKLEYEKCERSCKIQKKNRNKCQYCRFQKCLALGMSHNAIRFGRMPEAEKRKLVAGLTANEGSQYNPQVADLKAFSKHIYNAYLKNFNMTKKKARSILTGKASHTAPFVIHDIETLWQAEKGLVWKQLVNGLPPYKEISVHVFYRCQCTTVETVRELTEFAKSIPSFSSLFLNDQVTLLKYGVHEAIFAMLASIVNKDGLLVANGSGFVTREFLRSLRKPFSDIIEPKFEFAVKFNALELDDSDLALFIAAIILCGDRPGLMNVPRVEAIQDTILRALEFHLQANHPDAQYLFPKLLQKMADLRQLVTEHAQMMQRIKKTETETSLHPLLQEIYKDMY
Sequence of Vitamin D3 receptor (Homo sapiens) (P11473 whole entry, looked up): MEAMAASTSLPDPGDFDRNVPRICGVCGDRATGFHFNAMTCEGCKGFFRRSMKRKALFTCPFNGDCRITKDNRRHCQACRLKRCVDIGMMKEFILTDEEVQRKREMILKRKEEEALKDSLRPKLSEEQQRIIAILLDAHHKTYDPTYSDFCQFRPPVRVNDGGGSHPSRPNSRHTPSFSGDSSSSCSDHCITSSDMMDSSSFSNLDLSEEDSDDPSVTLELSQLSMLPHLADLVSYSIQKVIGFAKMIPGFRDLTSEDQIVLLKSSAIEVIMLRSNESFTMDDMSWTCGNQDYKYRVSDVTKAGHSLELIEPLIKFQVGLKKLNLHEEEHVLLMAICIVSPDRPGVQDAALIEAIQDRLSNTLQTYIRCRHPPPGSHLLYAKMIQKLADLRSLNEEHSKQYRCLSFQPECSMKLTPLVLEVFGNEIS
Sequence of Bile acid receptor (Homo sapiens) (Q96RI1 whole entry, looked up): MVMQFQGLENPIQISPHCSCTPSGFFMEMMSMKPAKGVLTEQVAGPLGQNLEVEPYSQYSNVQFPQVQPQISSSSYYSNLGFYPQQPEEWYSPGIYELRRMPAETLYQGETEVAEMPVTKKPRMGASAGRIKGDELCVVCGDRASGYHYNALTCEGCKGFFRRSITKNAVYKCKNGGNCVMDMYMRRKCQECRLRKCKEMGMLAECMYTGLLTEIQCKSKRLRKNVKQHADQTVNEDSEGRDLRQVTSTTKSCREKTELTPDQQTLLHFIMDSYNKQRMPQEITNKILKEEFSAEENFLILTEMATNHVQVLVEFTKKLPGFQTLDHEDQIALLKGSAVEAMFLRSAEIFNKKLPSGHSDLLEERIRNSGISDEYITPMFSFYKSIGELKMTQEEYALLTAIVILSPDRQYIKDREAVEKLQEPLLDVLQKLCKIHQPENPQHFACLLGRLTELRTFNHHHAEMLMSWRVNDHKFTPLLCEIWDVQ

Turning to `CC(C)(C)CC(C)(C)c1ccc(Nc2ccc(C(C)(C)CC(C)(C)C)cc2)cc1`, the activity change, negative = cytotoxicity in assay [1] was -7.52% [at 5.95 µM]; in [6], 1.78% [at 5.95 µM]. In [2], the activation is 5.67% [at 5.95 µM]. Moreover, the results for the viability change, negative = cytotoxic in assay [3] and in assay [5] were 2.44% [at 6.26 µM] and -9.89% [at 5.95 µM], respectively. In addition, in assay [4], the ratio activity, negative = inhibition was -4.33% [at 6.26 µM].

As for `Cc1c(C)c2c(c(C)c1O)CC[C@@](C)(CCC[C@H](C)CCC[C@H](C)CCCC(C)C)O2`, the Potency entry in assay [1], in [2], in assay [3], in [4], in [5] and in assay [6] was “inactive” in each case. Further, the Potency entry in assay [7] and in [8] was “inactive” throughout.

Regarding `CCC(=O)OC(=O)CC`, the Potency result in [1], in assay [2], in [3], in [4], in assay [9] and in assay [10] was “inactive” throughout. In assay [6], the Potency result is “inactive”.

On to `Clc1sc(Cl)c(Cl)c1Cl`, for which the Potency entry in assay [1], in [2], in assay [3], in assay [4], in [5] and in [6] was “inactive” throughout. Moreover, the Potency entry in assay [7] and in assay [8] was “inactive” each time.

With `CC1=Nc2ccccc2C1(C)C`, the Potency result in assay [1], in assay [2], in assay [3], in assay [4], in [5] and in assay [6] was “inactive” throughout. Besides, the Potency result in assay [8] was “inactive”.

Take `O=C(O)c1cccc(C(F)(F)F)c1`: the Potency entry in assay [1], in [2], in assay [3], in assay [4], in assay [5] and in assay [6] was “inactive” in each case. The Potency result in [7] was “inactive”.

For the molecule `O=[N+]([O-])c1cccc(C(F)(F)F)c1`, the Potency result in [1], in assay [2], in assay [3], in assay [4], in [5] and in assay [6] was “inactive” throughout. Further, the Potency result in assay [7] and in [8] was “inactive” in each case.

Turning to `CN(C)Cc1ccccc1O`, the Potency result in assay [1], in [2], in assay [3], in assay [4], in assay [9] and in assay [5] was “inactive” throughout. Also, the Potency entry in assay [10], in [6], in assay [7] and in [8] was “inactive” throughout.

With `CCC(=O)C(=O)CC`, the Potency result in [1], in assay [2], in assay [3], in assay [4], in assay [5] and in assay [7] was “inactive” each time. In [8], the Potency result was “inactive”.

As for `CC1(C)[C@@H](O)CC[C@]2(C)[C@H]3C(=O)C=C4[C@@H]5C[C@@](C)(C(=O)O)CC[C@]5(C)CC[C@@]4(C)[C@]3(C)CC[C@@H]12`, in assay [1], the Potency was 38.5 µM (active).

In the case of `O=C(O)Cc1ccccc1Nc1c(Cl)cccc1Cl`, the Potency result in assay [1], in assay [2], in assay [3], in [4], in assay [9] and in assay [10] was “inactive” throughout. Besides, the Potency result in [6] is “inactive”.

For the molecule `Nc1nc(N)nc(-c2cc(Cl)ccc2Cl)n1`, the Potency entry in [1], in [2], in assay [3], in assay [4], in assay [9] and in assay [5] was “inactive” in each case. Further, the Potency entry in assay [10] and in [6] was “inactive” each time.

For `CC(=O)c1ccc(C(C)=O)cc1`, the Potency entry in assay [1], in assay [2], in assay [3], in assay [4], in assay [9] and in assay [5] was “inactive” each time. For the same molecule, the Potency result in assay [10] and in assay [7] was “inactive” in each case.

For `CCc1ccc(Br)cc1`, the Potency entry in assay [1], in assay [2], in [3], in assay [4], in assay [9] and in [10] was “inactive” in each case. Moreover, the Potency result in assay [6], in [7] and in assay [8] was “inactive” each time.

On to `S=c1nccc[nH]1`, for which the Potency result in [1], in assay [2], in assay [3], in assay [4], in [9] and in [5] was “inactive” each time. The Potency entry in assay [10] is “inactive”.

With `O=C(O)c1cc(=O)c2ccccc2o1`, the Potency result in assay [1], in assay [2], in assay [3], in [4], in [5] and in assay [6] was “inactive” in each case. Also, the Potency entry in assay [7] and in [8] was “inactive” each time.

`CCCCCCOC(=O)C(C)CC` (stereo unspecified): the Potency entry in assay [1], in assay [2], in [3], in assay [4], in [9] and in assay [5] was “inactive” in each case. Moreover, the Potency entry in assay [10] and in assay [6] was “inactive” each time.

For the molecule `C=C(C)c1cccc(C(=C)C)c1`, the Potency result in assay [1], in [2], in [3], in assay [4], in [9] and in assay [5] was “inactive” in each case. The Potency entry in assay [10] and in [6] was “inactive” in each case.

For `CCCCC(CC)COC(=O)CCCCC(=O)OCc1ccccc1` (stereo unspecified), the Potency entry in [1], in [2], in assay [3], in assay [4], in assay [9] and in assay [5] was “inactive” each time. In addition, the Potency entry in assay [10], in [6], in [7] and in assay [8] was “inactive” each time.

As to `Cc1ccc(-c2ccccc2)cc1`, the Potency result in [1], in assay [2], in assay [3], in [4], in assay [5] and in assay [6] was “inactive” each time.

Take `Clc1nnc(Cl)c2ccccc12`: the Potency entry in assay [1], in assay [2], in assay [3], in [4], in [5] and in assay [6] was “inactive” in each case. Also, the Potency result in [7] and in assay [8] was “inactive” throughout.

On to `Cc1c(C)c2c(c(C)c1OC(=O)c1cccnc1)CC[C@@](C)(CCC[C@H](C)CCC[C@H](C)CCCC(C)C)O2`, for which the Potency result in [1], in [2], in assay [3], in assay [4], in [5] and in [7] was “inactive” in each case. In [8], the Potency result was “inactive”.

`CCCCOC(=O)CO`: the Potency entry in [1], in [2], in assay [3], in assay [4], in assay [5] and in [6] was “inactive” each time. Besides, the Potency entry in assay [7] and in assay [8] was “inactive” each time.

Take `CC(=O)CC(=O)Nc1ccc(S(=O)(=O)O)cc1`: the Potency entry in assay [1], in assay [2], in [3], in [4], in assay [5] and in assay [6] was “inactive” throughout. Besides, the Potency entry in assay [7] and in assay [8] was “inactive” in each case.

`COc1ccc(NC(=O)CC(C)=O)cc1`: the Potency entry in assay [1], in [2], in assay [3], in assay [4], in assay [5] and in assay [6] was “inactive” each time. In addition, the Potency result in [7] and in assay [8] was “inactive” each time.

`CC(C)CCOC(=O)/C=C/c1ccccc1`: the Potency result in assay [1], in assay [2], in [3], in assay [4], in [9] and in [5] was “inactive” in each case. Also, the Potency result in assay [10], in [6] and in [7] was “inactive” in each case.
